PubChem BioAssay
Calls of active or inactive are those of the source.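 How the source made its calls, unless noted: active means fluorescence slope higher than the sample average by over 3 SD (cut at about -0.22 in these data, passing the limit was not always enough); inactive means the rest.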

What was measured:
[1] = inhibitors of TNFa-induced NFkB p65 translocation, primary screen, imaging, HUVEC, MLSMR starter and 10KST1 sets (AID 438;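 active means inhibition above 20% together with a positive visual image hit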;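 further: compound added about 3h40 before a 20 min TNFalpha stimulation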;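 on inhibition: signal is the nuclear over cytoplasmic p65 intensity ratio per well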); conditions: HUVEC TNFa-induced p65 nuclear translocation; cell count: measured here: nuclei count (cytotoxicity indicator), at 2.08 µM; inhibition: at 2 µM, stronger effect = higher value, 0% TNFa-plus-vehicle, 100% no-TNFa wells
[2] = inhibitors of mutant huntingtin aggregation, primary screen, imaging, exon1htt(103Q)mCFP cells, high-content imaging (AID 483;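 active means visual image review flags a hit and inhibition of aggregation exceeds 20%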;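 further: compound exposure lasted 3 days before fixation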;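 on nuclei count: percent of the per-plate median nuclei count of sample wells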); conditions: exon1htt(103Q)mCFP cell line, aggregate imaging, at 2 µM; inhibition of aggregation: stronger effect = higher value; nuclei count: measured here: cell count, toxicity
[3] = inhibitors of E-selectin induction by TNFa, primary screen, imaging, HUVEC, immunofluorescence, MLSMR starter and 10KST1 sets (AID 487;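 active means visually confirmed hit in the image check and inhibition above 20%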;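 on inhibition: signal is fraction of cell area covered by stained E-selectin grains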;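 on nuclei count: 100% = median nuclei count of all wells on the same plate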); conditions: HUVEC TNFalpha-induced E-selectin immunofluorescence imaging, at 2 µM; inhibition: stronger effect = higher value; nuclei count: measured here: cell number, toxicity
[4] = target: Voltage-gated potassium channel subunit beta-2 (Rattus norvegicus) (UniProt P62483); experiment: KvBeta enzyme negative modulators, primary screen, biochemical, NADPH fluorescence (AID 622); conditions: recombinant KvBeta, 4-cyanobenzaldehyde reduction, at 10 µM, stronger effect = higher value;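 further: slope of raw intensity against log time taken from 70 to 1610 s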
[5] = target: Voltage-gated potassium channel subunit beta-2 (Rattus norvegicus) (UniProt P62483); experiment: KvBeta positive modulators, primary screen, biochemical, NADPH fluorescence (AID 623;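 active means NADPH fluorescence slope more negative than the mean of all samples by about 3 SD, 99.7% confidence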;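 further: fluorescence intensity change per second fitted from 20 to 320 s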); conditions: Recombinant KvBeta, NADPH fluorescence decrease slope, 10 min; at 10 µM; stronger effect = lower value
[6] = target: Alpha-2C adrenergic receptor (Homo sapiens) (UniProt P18825); experiment: modulators of alpha2C/GIRK thallium flux, primary screen, cell-based, HEK293 alpha2C/GIRK1/2 (AID 624;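 active means fluorescence slope after compound addition differing from the mean of all screened samples at 99.7% confidence, in either direction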;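 further: slope of fluorescence ratio to pre-addition baseline per second over 15 to 24 s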); conditions: thallium flux BTC fluorescence, at 10 µM, actives lie on both sides
[7] = inhibitors of Sendai virus-induced IRF3 signaling, primary screen, TLR/RLR signaling modifier project, cell-based, Sendai virus stimulus, luciferase, 10K MLSCN set (AID 602276;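 active means inhibition at or above 50% at 10 µM; inactive means inhibition below 50%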;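 further: firefly luciferase from ISG56 promoter only with Renilla not read in this screen; 0% = Sendai virus plus DMSO and 100% = medium plus DMSO without virus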); conditions: HEK293 RL24 IRF3 luciferase reporter, at 10 µM, stronger effect = higher value
[8] = inhibitors of poly I:C-induced TLR3 signaling, primary screen, cell-based, poly I:C stimulus, luciferase, 10K MLSCN set (AID 602277;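 active means inhibition of the reporter signal at or above 50%; inactive means inhibition below 50%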); conditions: HEK293-TLR3 RL24 IRF3 luciferase reporter, at 10 µM, stronger effect = higher value

Chain of Voltage-gated potassium channel subunit beta-2 (Rattus norvegicus) (P62483 whole entry, looked up): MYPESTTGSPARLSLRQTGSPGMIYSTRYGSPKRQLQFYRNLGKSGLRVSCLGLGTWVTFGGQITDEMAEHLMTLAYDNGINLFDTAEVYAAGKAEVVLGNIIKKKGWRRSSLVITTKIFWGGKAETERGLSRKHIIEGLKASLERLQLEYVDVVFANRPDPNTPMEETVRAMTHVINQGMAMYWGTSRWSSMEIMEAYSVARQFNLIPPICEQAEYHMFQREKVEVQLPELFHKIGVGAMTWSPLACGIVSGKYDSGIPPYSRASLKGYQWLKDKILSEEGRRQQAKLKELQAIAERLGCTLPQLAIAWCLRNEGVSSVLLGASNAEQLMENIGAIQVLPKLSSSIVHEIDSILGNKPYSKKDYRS
Chain of Alpha-2C adrenergic receptor (Homo sapiens) (P18825 whole entry, looked up): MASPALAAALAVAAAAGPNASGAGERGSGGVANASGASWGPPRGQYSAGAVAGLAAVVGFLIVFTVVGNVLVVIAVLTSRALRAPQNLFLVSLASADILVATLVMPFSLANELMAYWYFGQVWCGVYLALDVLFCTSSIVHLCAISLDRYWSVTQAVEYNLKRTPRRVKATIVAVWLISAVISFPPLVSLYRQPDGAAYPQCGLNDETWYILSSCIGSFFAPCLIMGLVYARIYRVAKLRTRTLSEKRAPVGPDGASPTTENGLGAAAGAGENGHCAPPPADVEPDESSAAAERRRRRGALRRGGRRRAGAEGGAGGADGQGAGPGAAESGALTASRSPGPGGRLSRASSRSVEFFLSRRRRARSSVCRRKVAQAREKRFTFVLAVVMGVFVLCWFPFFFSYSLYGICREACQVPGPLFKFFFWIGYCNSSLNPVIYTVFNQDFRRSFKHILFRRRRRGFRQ

| Compound | cell count [1] | inhibition [1] | inhibition of aggregation [2] | nuclei count [2] [%] | inhibition [3] | nuclei count [3] [%] | fluorescence slope [4] | NADPH fluorescence slope [5] | slope [6] | inhibition [7] | inhibition [8] |
| --- | --- | --- | --- | --- | --- | --- | --- | --- | --- | --- | --- |
| CC(=O)n1cc(-c2ccncc2)c2ccccc21 | 474 | -5% (inactive) | 22.9% (inactive) | 69.3 | -74.9% (inactive) | 106 | -0.57 (inactive) | -1.3e-05 (inactive) | 0.00696 (inactive) | -5.39% (inactive) | 11.5% (inactive) |
| O=S(=O)(c1cc(Cl)ccc1Br)N1CCOCC1 | 450 | 10.6% (inactive) | -0.6% (inactive) | 90.7 | -192% (inactive) | 133 | -0.431 (inactive) | -7.3e-05 (inactive) | 0.00323 (inactive) | 6.91% (inactive) | 35.8% (inactive) |
| NC(=O)c1cccc(S(=O)(=O)N2CCCCC2)c1 | 417 | 3% (inactive) | 15.9% (inactive) | 105 | 47.1% (inactive) | 87.4 | -0.473 (inactive) | -4.7e-05 (inactive) | 0.006 (inactive) | 4.76% (inactive) | 31.6% (inactive) |
| c1ccc(CN2CCN(CCCNc3ccc4nnc(-c5ccccc5)n4n3)CC2)cc1 | 485 | -5.5% (inactive) | 13.8% (inactive) | 10.8 | -67.5% (inactive) | 102 | -0.63 (inactive) | -1.7e-05 (inactive) | 0.00645 (inactive) | -3.46% (inactive) | -17.8% (inactive) |
| COC(=O)CSc1ncccc1-c1nc2ccccc2[nH]1 | 473 | -4.5% (inactive) | -2% (inactive) | 111 | -48.5% (inactive) | 99.2 | -0.512 (inactive) | 3.1e-05 (inactive) | 0.00493 (inactive) | -16.6% (inactive) | -32.8% (inactive) |
| O=C(COC(=O)C1CC2C=CC1C2)Nc1ccc2c(c1)OC(F)(F)O2 (stereo not drawn) | 434 | 9.3% (inactive) | 13.3% (inactive) | 89.2 | 11.1% (inactive) | 91.8 | -0.437 (inactive) | -6.4e-05 (inactive) | 0.00772 (inactive) | 15.9% (inactive) | 20.1% (inactive) |
| COCCNC(=O)C(c1ccc(C)o1)N(Cc1ccc(OC)cc1)C(=O)Cn1nnc2ccccc21 (stereo not drawn) | 249 | 7% (inactive) | -3.6% (inactive) | 93.1 | 25.3% (inactive) | 82.9 | -0.648 (inactive) | -1.9e-05 (inactive) | 0.00364 (inactive) | 10.1% (inactive) | 6.31% (inactive) |
| Cc1nn(S(=O)(=O)N2CCCCC2)c(C)c1Br | 335 | 4% (inactive) | 10.9% (inactive) | 101 | -93.4% (inactive) | 119 | -0.291 (inactive) | -1.5e-05 (inactive) | 0.00571 (inactive) | 1.73% (inactive) | 17.2% (inactive) |
| Cc1[nH]nc2c1C(=O)CCC2 | 639 | 10.7% (inactive) | 27.4% (inactive) | 96.1 | 14.9% (inactive) | 95.1 | -0.366 (inactive) | -3.1e-05 (inactive) | 0.00524 (inactive) | -1.33% (inactive) | 0.12% (inactive) |
| COc1cc(C)c(-c2cc(C(=O)O)c(C)o2)cc1C(C)C | 451 | -7.7% (inactive) | -1.5% (inactive) | 95.9 | -99% (inactive) | 130 | -0.416 (inactive) | 6.3e-06 (inactive) | 0.00528 (inactive) | 12.3% (inactive) | 17.2% (inactive) |
| CC(=O)c1ccccc1OCCn1nnc(-c2ccc(C)cc2)n1 | 556 | -13.7% (inactive) | -20.1% (inactive) | 106 | -24.2% (inactive) | 109 | -0.487 (inactive) | -5.6e-05 (inactive) | 0.0055 (inactive) | 12.9% (inactive) | 14% (inactive) |
| Clc1cccc(N2CCN(Cc3nc(-c4ccccc4)no3)CC2)c1 | 716 | -1.1% (inactive) | 8.5% (inactive) | 112 | -43.3% (inactive) | 122 | -0.541 (inactive) | -9e-05 (inactive) | 0.00744 (inactive) | 2.81% (inactive) | 29.2% (inactive) |
| CCc1nc(N)c(C#N)c(-c2ccc(OC)c(OC)c2)c1C | 628 | -4.4% (inactive) | -13.8% (inactive) | 98.5 | -37% (inactive) | 111 | -0.384 (inactive) | 1e-05 (inactive) | 0.00633 (inactive) | 16.9% (inactive) | 21.8% (inactive) |
| COc1cc(OC)c(-c2nn3c(C4CCCCC4)nnc3s2)cc1OC | 573 | 7.2% (inactive) | 1.8% (inactive) | 109 | -115% (inactive) | 126 | -0.412 (inactive) | -5.9e-05 (inactive) | 0.00604 (inactive) | 12.8% (inactive) | 16.9% (inactive) |
| CCOC(=O)CN1CC23C=CC(O2)C(C(=O)Nc2ccc(C(C)=O)cc2)C3C1=O (stereo not drawn) | 813 | -6.9% (inactive) | -2.6% (inactive) | 127 | -18.4% (inactive) | 127 | -0.574 (inactive) | -2.3e-05 (inactive) | 0.00637 (inactive) | -3.34% (inactive) | 7.25% (inactive) |
| CC12COC3(C(=O)Nc4ccc(Cl)cn4)CC1CCC32C (stereo not drawn) | 773 | -8% (inactive) | 16.9% (inactive) | 85.1 | -32.6% (inactive) | 102 | -0.395 (inactive) | -5.6e-05 (inactive) | 0.00598 (inactive) | -1.35% (inactive) | 10.2% (inactive) |
| Cc1ccc(C(C(=O)NC2CCCCC2)N2CCOCC2)cc1 (stereo not drawn) | 674 | -5.2% (inactive) | -13% (inactive) | 114 | -41.7% (inactive) | 125 | -0.468 (inactive) | -0.000297 (inactive) | 0.00526 (inactive) | -0.432% (inactive) | 15.1% (inactive) |
| Cn1cc(CN2CCc3ccccc3C2)c2ccccc21 | 361 | -12.1% (inactive) | -6.2% (inactive) | 146 | -62.7% (inactive) | 110 | -0.408 (inactive) | -0.000148 (inactive) | 0.00535 (inactive) | 20.8% (inactive) | 37.6% (inactive) |
| COc1ccc(S(=O)(=O)n2nc(OC(=O)c3ccc(C)cc3)cc2N)cc1 | 566 | -19.6% (inactive) | -9.1% (inactive) | 106 | -31% (inactive) | 144 | -0.337 (inactive) | -1.2e-06 (inactive) | 0.00323 (inactive) | 14% (inactive) | 19.2% (inactive) |
| Cc1cccc(OCCCc2c(C)n[nH]c2C)c1 | 348 | 2.2% (inactive) | 7.5% (inactive) | 98.5 | -10% (inactive) | 118 | -0.501 (inactive) | 6.9e-05 (inactive) | 0.00319 (inactive) | -15.1% (inactive) | -15.9% (inactive) |
| COc1ccc(Cn2nnnc2C(c2cccs2)N2CCOCC2)cc1 (stereo not drawn) | 572 | -4.8% (inactive) | -10.4% (inactive) | 98.8 | -10.4% (inactive) | 114 | -0.419 (inactive) | 1.2e-06 (inactive) | 0.00389 (inactive) | -1.07% (inactive) | -0.428% (inactive) |
| O=C(O)CC1=C(O)C(=O)N(c2ccccc2)C1c1ccccc1 (stereo not drawn) | 405 | 1.1% (inactive) | 6.7% (inactive) | 111 | -61.5% (inactive) | 117 | -0.391 (inactive) | -4e-05 (inactive) | 0.00537 (inactive) | 4.01% (inactive) | 29.8% (inactive) |
| c1ccc(Cn2nnnc2C(c2cccs2)N2CCSCC2)cc1 (stereo not drawn) | 482 | -10.4% (inactive) | -0.3% (inactive) | 110 | -56.7% (inactive) | 95.9 | -0.514 (inactive) | -6.4e-05 (inactive) | 0.00524 (inactive) | -6.43% (inactive) | 14.3% (inactive) |
| C/C=C/c1ccc(OCCn2cncn2)c(OC)c1 | 746 | -6.6% (inactive) | -27.6% (inactive) | 132 | -73.8% (inactive) | 120 | -0.519 (inactive) | 3.6e-05 (inactive) | 0.00659 (inactive) | -19.9% (inactive) | 2% (inactive) |
| O=C(Nc1ccncc1)C1CCCN(S(=O)(=O)c2cccc3cccnc23)C1 (stereo not drawn) | 686 | 6.8% (inactive) | -328% (inactive) | 4.8 | -46% (inactive) | 104 | -0.548 (inactive) | -3.9e-05 (inactive) | 0.00584 (inactive) | 40.7% (inactive) | 34.4% (inactive) |
| C=CCn1c(SCC(=O)NCC2CCCO2)nc2scc(-c3ccco3)c2c1=O (stereo not drawn) | 557 | -10.3% (inactive) | -29.4% (inactive) | 98.5 | 28.1% (inactive) | 98.7 | -0.459 (inactive) | -0.000271 (active) | 0.00487 (inactive) | 11.9% (inactive) | 13.5% (inactive) |
| COc1ccc(OC)c(C(=O)COC(=O)c2cc(C)oc2C)c1 | 747 | -9.6% (inactive) | 38.1% (inactive) | 103 | -2.3% (inactive) | 114 | -0.361 (inactive) | 2.4e-05 (inactive) | 0.00558 (inactive) | 6.43% (inactive) | -0.082% (inactive) |
| O=C(CC(SCCO)c1ccc2c(c1)OCO2)c1ccco1 (stereo not drawn) | 538 | -10.2% (inactive) | -17.3% (inactive) | 114 | -60.6% (inactive) | 128 | -0.602 (inactive) | -5.3e-06 (inactive) | 0.00625 (inactive) | -31.1% (inactive) | -69.6% (inactive) |
